Measurements from PubChem BioAssay (NCATS).
Inconclusive results are not listed. A call without a number means that no potency is given here. The source made the active and inactive calls. Calls come from the whole dose curve; tested in HEK293 reporter line.

Test: qHTS for Inhibitors of the Functional Ribonucleoprotein Complex (vRNP) of Lassa (LASV) Arenavirus: LASV Primary Screen - GLuc reporter signal (AID 1347082); note: nearly all actives have a fitted effect of over 60% in size
Conditions: LASV minigenome vRNP, Gaussia luciferase reporter; series mostly up to 57.5 µM

| SMILES | Potency |
| --- | --- |
| Nc1ccn(C2CO[C@H](CO)O2)c(=O)n1 (stereo partly specified) | inactive |
| Cc1cc(O)c(C(C)C)cc1Cl | inactive |
| O=C(OCC(COC(=O)c1cccnc1)(COC(=O)c1cccnc1)COC(=O)c1cccnc1)c1cccnc1 | inactive |
| Cc1ccc(/C(=C\CN2CCCC2)c2ccccn2)cc1 | inactive |
| Cc1cc(N)c2cc(NC(=O)Nc3ccc4nc(C)cc(N)c4c3)ccc2n1 | inactive |
| COc1ccc2cc1Oc1ccc(cc1)C[C@H]1c3c(cc4c(c3Oc3cc5c(cc3OC)CCN(C)[C@@H]5C2)OCO4)CCN1C | inactive |
| CCOc1c(N2CCOCC2)cnn(C)c1=O | inactive |
| O=C(CCCCCCCCC#CI)Oc1ccccc1 | inactive |
| CCCNC(C)(C)COC(=O)c1ccccc1 | inactive |
| CCC(=O)Oc1ccc2c(c1)CC[C@@H]1[C@@H]2CC[C@@]2(C)[C@H]1C[C@@H](OC(=O)CC)[C@@H]2OC(=O)CC | inactive |
| C[C@@H]1C[C@H]2[C@@H]3CCC4=CC(=O)C=C[C@]4(C)[C@@]3(F)[C@@H](O)C[C@]2(C)[C@@]1(O)C(=O)COC(=O)c1ccncc1 | inactive |
| CC1(C)[C@H](C(=O)O)N2C(=O)C[C@H]2S1(=O)=O | inactive |
| Cc1cc(CC(=O)O)n(C)c1C(=O)c1ccc(Cl)cc1 | inactive |
| CCCCCCCC/C=C\CCCCCCCCN | inactive |
| Nc1c2c(nc3ccccc13)CCCC2 | inactive |
| CC1CC(OC(=O)C(O)c2ccccc2)CC(C)(C)N1C (stereo unspecified) | inactive |
| Cc1cc(O)c(C)c(C)c1O | inactive |
| CC(C)NCCCC1(C(N)=O)c2ccccc2-c2ccccc21 | inactive |
| CC(C(O)c1ccc(O)cc1)N1CCC(Cc2ccccc2)CC1 (stereo unspecified) | inactive |
| N[C@@H](Cc1c[nH]c2ccc(O)cc12)C(=O)O | inactive |
| C=CCCCCCCCCC(=O)O | inactive |

Test: qHTS for Inhibitors of the Functional Ribonucleoprotein Complex (vRNP) of Lassa (LASV) Arenavirus: Viability assay - alamar blue signal for LASV Primary Screen (AID 1347083); note: nearly all actives have a fitted effect of over 80% in size
Conditions: cell viability, alamar blue fluorescence (LASV minigenome counter-screen); series mostly up to 57.5 µM

| SMILES | Potency |
| --- | --- |
| OC(C#CCN1CCCC1)(c1ccccc1)c1ccccc1 | inactive |
| CCN(CC)CCOC(=O)C(c1ccccc1)C1CCCCC1 (stereo unspecified) | inactive |
| O=C(O)CCC(=O)OC[C@@H](NC(=O)C(Cl)Cl)[C@H](O)c1ccc([N+](=O)[O-])cc1 | inactive |
| C[C@@H](CN(C)C)CN1c2ccccc2Sc2ccccc21 | inactive |
| CCOc1cc(N)c(Cl)cc1C(=O)NCC1CN(Cc2ccc(F)cc2)CCO1 (stereo unspecified) | inactive |
| CN1CCN(C2Cc3ccccc3Sc3ccc(Cl)cc32)CC1 (stereo unspecified) | inactive |
| COc1cc(C(=O)OCCCN2CCCN(CCCOC(=O)c3cc(OC)c(OC)c(OC)c3)CC2)cc(OC)c1OC | inactive |
| CSc1ccc(/C=C2/C(C)=C(CC(=O)O)c3cc(F)ccc32)cc1 | inactive |
| O=C(O)CNC(=O)c1ccccc1I | inactive |
| COc1cccc(N(C)C(=S)Oc2ccc3c(c2)CCCC3)n1 | inactive |
| c1ccc(OCc2ccc(CCCN3CCOCC3)cc2)cc1 | inactive |
| CCCCCCCCCCCCOS(=O)(=O)O | inactive |
| Cc1nc2sccn2c(=O)c1CCN1CCC(=C(c2ccc(F)cc2)c2ccc(F)cc2)CC1 | inactive |
| CC1(C)[C@@H]2CC[C@@]1(C)C(=O)C2 | inactive |
| CN(C)CCC(c1ccccc1)c1ccccn1 (stereo unspecified) | inactive |
| COc1ccc2c(c1)c(CC(=O)OCC(=O)O)c(C)n2C(=O)c1ccc(Cl)cc1 | inactive |
| CN(C)CCOc1ccccc1Cc1ccccc1 | inactive |
| CC(=O)[C@@]1(O)CC[C@H]2[C@@H]3CCC4=CC(=O)CC[C@]4(C)[C@H]3CC[C@@]21C | inactive |
| OC(CCN1CCCCC1)(c1ccccc1)c1ccccc1 | inactive |
| Nc1ccn(C2CO[C@H](CO)O2)c(=O)n1 (stereo partly specified) | inactive |

| SMILES | Potency |
| --- | --- |
| Cc1cc(O)c(C(C)C)cc1Cl | inactive |
| O=C(OCC(COC(=O)c1cccnc1)(COC(=O)c1cccnc1)COC(=O)c1cccnc1)c1cccnc1 | inactive |
| Cc1ccc(/C(=C\CN2CCCC2)c2ccccn2)cc1 | inactive |
| Cc1cc(N)c2cc(NC(=O)Nc3ccc4nc(C)cc(N)c4c3)ccc2n1 | inactive |
| COc1ccc2cc1Oc1ccc(cc1)C[C@H]1c3c(cc4c(c3Oc3cc5c(cc3OC)CCN(C)[C@@H]5C2)OCO4)CCN1C | inactive |
| CCOc1c(N2CCOCC2)cnn(C)c1=O | inactive |
| O=C(CCCCCCCCC#CI)Oc1ccccc1 | inactive |
| CCCNC(C)(C)COC(=O)c1ccccc1 | inactive |
| CCC(=O)Oc1ccc2c(c1)CC[C@@H]1[C@@H]2CC[C@@]2(C)[C@H]1C[C@@H](OC(=O)CC)[C@@H]2OC(=O)CC | inactive |
| C[C@@H]1C[C@H]2[C@@H]3CCC4=CC(=O)C=C[C@]4(C)[C@@]3(F)[C@@H](O)C[C@]2(C)[C@@]1(O)C(=O)COC(=O)c1ccncc1 | inactive |
| CC1(C)[C@H](C(=O)O)N2C(=O)C[C@H]2S1(=O)=O | inactive |
| Cc1cc(CC(=O)O)n(C)c1C(=O)c1ccc(Cl)cc1 | inactive |
| CCCCCCCC/C=C\CCCCCCCCN | inactive |
| Nc1c2c(nc3ccccc13)CCCC2 | inactive |
| CC1CC(OC(=O)C(O)c2ccccc2)CC(C)(C)N1C (stereo unspecified) | inactive |
| Cc1cc(O)c(C)c(C)c1O | inactive |
| CC(C)NCCCC1(C(N)=O)c2ccccc2-c2ccccc21 | inactive |
| CC(C(O)c1ccc(O)cc1)N1CCC(Cc2ccccc2)CC1 (stereo unspecified) | inactive |
| N[C@@H](Cc1c[nH]c2ccc(O)cc12)C(=O)O | inactive |
| C=CCCCCCCCCC(=O)O | inactive |
